Compounds with a hit are over-represented: about 4.6% of the library has one in this group of screens.
NALP3 yeast inh = blocks the NALP3 inflammasome reconstituted in yeast; AID 2825; Yeast reconstituted NLRP3/ASC/caspase-1, beta-gal luminescence, 24 h; 330,000 tested, 0.39% active; inhibition, % at 10 µM;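 active = inhibition of 50% or more; inactive = inhibition below 50%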
tim10-1 inh = tim10-1 yeast growth inhibition | S. cerevisiae tim10-1 ts strain growth, BacTiter-Glo, 24 h | inhibition, % at 20 µM | 330,000 tested, 2.2% active;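 active = inhibition of at least 40%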;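 note: mutant grown at 25 °C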
tim23-1 inh = growth inhibitors of tim23-1 mutant yeast; 330,000 tested, 1.3% active; S. cerevisiae tim23-1 growth, BacTiter-Glo luminescence, 24 h; inhibition, % at 20 µM;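 active = growth inhibition of the mutant yeast at or above 50%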;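 note: temperature-sensitive mutant grown at 25 °C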
TIM10 inh = inhibits growth of TIM10 yeast strain | S. cerevisiae TIM10 strain growth, BacTiter-Glo luminescence, 24 h | inhibition, % at 10 µM | 330,000 tested, 1.4% active | AID 463195;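 active = inhibition of 40% or more at the single tested concentration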;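 note: wild-type TIM10 isogenic control strain grown at permissive 25 °C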
PfHsp90 yeast 2 = growth inhibition of yeast expressing Plasmodium Hsp90; 310,000 tested, 0.32% active; S. cerevisiae expressing PfHsp90, BacTiter-Glo ATP, 48 h; yeast lacking PDR1 and PDR3 efflux regulators; inhibition, % at 9.4 µM;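 active = every replicate shows inhibition above about 80%, whatever the replicate mean, limit read from the data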
SKKanGAS inh = inhibitors of SKKanGAS S. pyogenes growth in kanamycin (SK-promoter or general growth effect); 300,000 tested, 1.3% active; BacTiter-Glo, 6 h; inhibition, % at 7.5 µM; AID 1662;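 active = mean replicate score, as percent of positive control median, at least 50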;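 note: strain carries kanamycin resistance gene driven by streptokinase promoter and grows in 40 µg/ml kanamycin; loss of luminescence reflects streptokinase promoter inhibition or plain growth inhibition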
tim10 confirm = confirmation of TIM10 yeast growth inhibitors. shares compounds with TIM10 inh. inhibition, % at 10 µM. 4,600 tested, 63% active. AID 463215. S. cerevisiae tim10 strain growth, BacTiter-Glo luminescence, 24 h;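 active = inhibition of yeast growth at or above a set limit in either of two replicates at 10 µM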; note: this counterscreen used the strain with wild-type TIM10
tim23-1 conf = tim23-1 yeast growth inhibition, confirmed; inhibition, % at 20 µM; shares compounds with tim23-1 inh; S. cerevisiae tim23-1 growth, BacTiter-Glo luminescence, 24 h; 4,400 tested, 83% active; AID 463218;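 active = inhibition above about 39% in either of two replicate wells at 20 µM, limit read from the data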;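 note: temperature-sensitive tim23-1 mutant grown at 25 °C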
Large screens that a line does not name were inactive (follow-up assays come after a bar, where shown).

CCOC(=O)c1cc(-c2ccncc2)nc2c1c(C)nn2C	tim23-1 inh 53, TIM10 inh 45 | tim10 confirm 41 | tim23-1 conf 51
O=C(COc1cccc(NC(=O)c2ccco2)c1)c1ccccc1	tim23-1 inh 54, TIM10 inh 48 (no result: PfHsp90 yeast 2) | tim10 confirm inactive | tim23-1 conf 66
O=C1CCCCCN1Sc1ccccc1	tim23-1 inh 58, TIM10 inh 51 | tim10 confirm 35 | tim23-1 conf inactive
N#Cc1cccc2c1-c1ccccc1/C2=N/NC(N)=O	none
O=C(N/N=C/c1c(O)ccc2ccccc12)c1cccc(C(F)(F)F)c1	tim23-1 inh 56, TIM10 inh 43, PfHsp90 yeast 2 91, SKKanGAS inh 120 | tim10 confirm inactive | tim23-1 conf 44
CCCc1ccc(O)c(N=Cc2cc(Br)cc(OCC)c2O)c1	tim23-1 inh 57, TIM10 inh 43 | tim10 confirm 33 | tim23-1 conf 74
O=C(c1ccco1)N1CCN(c2nnc(-c3ccccc3)c3ccccc23)CC1	tim23-1 inh 51 | tim10 confirm inactive | tim23-1 conf inactive
CCOC(=O)c1c(N)sc(C(=O)OC)c1C	none
CCC(=O)NC(c1ccco1)c1cc(Cl)c2cccnc2c1OC (stereo not given)	none (no result: PfHsp90 yeast 2, SKKanGAS inh)
CCOCCCNc1ccc(N2C(=O)C3CCCCC3C2=O)cc1[N+](=O)[O-] (stereo not given)	none
N#Cc1ccc(C(=O)Nc2nnc(-c3ccccn3)o2)cc1	none
CC1(C)C[C@@H](O)CC2(C1)C[C@]1(C)CC(O)[C@H]2C(C)(C)C1 (stereo not given in full)	none (no result: PfHsp90 yeast 2)
COC(=O)c1ccc(C(=O)OC)c(NC(=O)CSc2cccc[n+]2[O-])c1	tim23-1 inh 69, TIM10 inh 41 | tim10 confirm inactive | tim23-1 conf 75
COc1ccc2cc(CN(Cc3ccco3)Cc3nnnn3C3CCCCC3)c(=O)[nH]c2c1	tim23-1 inh 59, TIM10 inh 41 | tim10 confirm inactive | tim23-1 conf 60
Cc1ccc2nc3n(c(=O)c2c1)-c1ccccc1C(=O)NC3Cc1ccc(O)cc1 (stereo not given)	none (no result: PfHsp90 yeast 2, SKKanGAS inh)
O=C(/C=C/c1ccc(Cl)c([N+](=O)[O-])c1)Nc1ccc(N2CCCC2)cc1	none
O=C(Cc1ccccc1)Nc1nc(-c2cccs2)cs1	none
COc1ccc(C(N)=O)c(OCC(=O)Nc2cc(C)on2)c1	none (no result: SKKanGAS inh)
N/C(=N\OC(=O)Cc1ccccc1[N+](=O)[O-])c1cccc(Br)c1	tim23-1 inh 59, TIM10 inh 51 | tim10 confirm 59 | tim23-1 conf 67
CCCOc1ccc(C(=O)CCNC(Cc2c[nH]c3ccccc23)C(=O)O)cc1 (stereo not given)	tim23-1 inh 74, TIM10 inh 49 | tim10 confirm 37 | tim23-1 conf inactive
Cc1cc(C)c2c(=O)n(CC(=O)Nc3cccc(F)c3)sc2n1	none
CCCCC(=O)Nc1cccc2c1C(=O)N(c1ccccc1)C2=O	tim23-1 inh 50, TIM10 inh 43 | tim10 confirm 40 | tim23-1 conf 52
O=C(Nc1ccc(Oc2cccc3ccccc23)cc1)c1ccco1	tim23-1 inh 58, TIM10 inh 40, SKKanGAS inh 79 | tim10 confirm inactive | tim23-1 conf 77
NC(=O)c1cc(Br)cc(C2CCCCC2)c1O	tim23-1 inh 65, TIM10 inh 53 | tim10 confirm 76 | tim23-1 conf inactive
Cc1cc(C)nc(SCc2ccc(C(=O)N/N=C/c3cccc(O)c3O)cc2)n1	tim23-1 inh 60, TIM10 inh 56 | tim10 confirm 47 | tim23-1 conf 56
CC(C)(C)c1ccc(COc2ccsc2C(=O)O)cc1	none
Cc1ccc2nc(-c3cccc(S(=O)(=O)N4CCCC4)c3)cn2c1	none
CCOc1ccc2c(c1)C(c1cccs1)=NNC(c1cccnc1)=N2	none
Cc1ccc(C(=O)Nc2ccc(C(=O)N/N=C/c3c[nH]c4ccccc34)cc2)cc1	none

Source: PubChem BioAssay (several laboratories)
